Screens deposited in PubChem by National Center for Advancing Translational Sciences (NCATS).
KB-3-1 cytotox: qHTS assay for MDR1-selective chemotherapeutics: Primary screen using the parental adenocarcinoma cell KB-3-1; KB-3-1 viability, CellTiter-Glo ATP luminescence, 72 h; Potency, µM (doses to about 46.1 µM), most hits filed as cytotoxic; 1.4% of 400,000 active; AID 1347075, 2019; note: % is set by controls: 0 for no effect and ±100 for the full control effect; nearly all actives have a fitted effect of over 60% in size
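Viability of parental KB-3-1 cells, measured by CellTiter-Glo luminescence, followed a 72 h incubation at 37 °C with pinned compounds in phenol-red-free DMEM containing 10% FBS.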
MCF10A rerep: A quantitative high throughput screen for small molecules that induce DNA re-replication in MCF 10a normal breast cells | MCF 10A DNA re-replication, Hoechst nuclear intensity, 48 h | Potency, µM (doses to about 46.1 µM), without a hit: top-dose activity, positive = re-replication, actives largely listed as activators | 2.9% of 350,000 active | AID 624296, 2012; note: % of control where 0% means no effect; nearly all actives have a fitted effect of over 50% in size
KB-V1 cytotox: qHTS assay for MDR1-selective chemotherapeutics: Primary screen using the drug-selected MDR subline cells KB-V1 | KB-V1 MDR cells viability, CellTiter-Glo, 72 h | Potency, µM (top dose mostly 46.1 µM), hits mostly cytotoxic | 3.4% of 400,000 active | AID 1347076, 2019; note: % is set by controls: 0 for no effect and ±100 for the full control effect; nearly all actives have a fitted effect of over 60% in size
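KB-V1 cells (P-gp-expressing MDR subline of KB-3-1) in phenol-red-free DMEM with 10% FBS were exposed to library compounds over a concentration series for 72 h at 37 degrees C. Viability read by CellTiter-Glo luminescence; concentration-effect curves fitted after normalization.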
HT1080-NT tox: qHTS for induction of synthetic lethality in tumor cells producing 2HG: qHTS for the HT-1080-NT fibrosarcoma cell line; HT-1080-NT fibrosarcoma viability, CellTiter-Glo ATP luminescence, 48 h; Potency, µM (titrated, usually from 46.1 µM), inactives show top-dose activity, negative = less viability, actives largely listed as cytotoxic; 1.6% of 360,000 active; AID 686970, 2013;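 note: NT is the 2HG producing partner of a matched IDH1 knockdown line; 0% = DMSO-treated cells and -100% = media-only wells without cells; nearly all actives have a fitted effect of over 55% in size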
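Compounds were tested in concentration-response format on HT-1080-NT cells for 48 hours at 37 degrees C. Cell viability came from CellTiter-Glo luminescence; curves were classified by r2, response magnitude and activity.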
SW480 rereplic: A quantitative high throughput screen for small molecules that induce DNA re-replication in SW480 colon adenocarcinoma cells; Potency, µM (highest dose often 46.1 µM), for inactives: top-dose re-replication activation, hits mostly activators; 1.8% of 340,000 active; AID 624297, 2012; SW480 DNA re-replication, Hoechst DNA content imaging, 48 h; note: % of control where 0% means no effect; nearly all actives have a fitted effect of over 55% in size
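DNA re-replication was detected as more nuclei of elevated Hoechst intensity after 48 hr exposure to compound (23 nL pinned per well of 250 cells).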
HT1080 IDH1KD tx: qHTS for induction of synthetic lethality in tumor cells producing 2HG: qHTS for the HT-1080-IDH1KD cell line | AID 686971, 2013 | Potency, µM (doses to about 46.1 µM), for inactives: top-dose activity, negative = toxicity, most hits filed as cytotoxic | 2% of 360,000 active | HT-1080 IDH1 knockdown viability, ATP luminescence, 48 h;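 note: 0% = DMSO wells and -100% = cell-free medium wells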
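HT-1080-IDH1KD cells (IDH1 knocked down), 750/well in RPMI with 5% FBS, treated with compound 48 h at 37 degrees C. Viability by CellTiter-Glo luminescence, normalised to DMSO and no-cell wells; concentration-response curves classed.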
* hit, by the source's call; i = inactive; ? = inconclusive; . = not tested or not shown; ! = repeats disagree. Most compounds without a hit are left out; they make up all but 7.9% or so of the library. Calls come from the whole dose curve; as a rule, active = well fitted curve in the direction sought with a large enough effect; inconclusive = small, poorly fitted or top-dose-only effect, or another doubt; inactive = no such curve, though single readings can be large; an effect the other way counts as inactive or inconclusive. Potency is the fitted concentration of half-maximal effect.

SMILES	KB-3-1 cytotox	MCF10A rerep	KB-V1 cytotox	HT1080-NT tox	SW480 rereplic	HT1080 IDH1KD tx
COc1cc(/C=N/NC(=O)/C(=C\c2ccc3c(c2)OCO3)NC(=O)c2ccccc2)ccc1O	i	-1%	i	14%	-1%	15%
CN(C)CCNS(=O)(=O)c1ccc2c3c(cccc13)C(=O)N2	i	-2%	i	-3%	0%	5%
Cc1ccc(-c2cc(-c3ccccc3[N+](=O)[O-])[nH]n2)c(O)c1	i	-2%	i	-14%	26%	?
O=C1CC(c2ccccc2)Cc2nc(NCc3ccco3)ncc21 (stereo not given)	i	14%	16µM*	-2%	?	-12%
CCN(CC)S(=O)(=O)c1ccc2c(c1)nc(SCn1nnc3ccccc3c1=O)n2CC	i	4%	i	1%	3%	5%
CCOC(=O)CN1C(=O)S/C(=C/c2ccc(C)o2)C1=O	i	0%	i	17%	-1%	1%
CC1CCCN(C2=NC(=O)/C(=C/c3cn(-c4ccccc4)nc3-c3cccc(S(=O)(=O)N(C)C)c3)S2)C1 (stereo not given)	i	?	i	-2%	0%	8%
COc1ccc(C2c3c(ncn(CCCO)c3=N)Oc3ccc4ccccc4c32)cc1 (stereo not given)	?	?	i	21µM*	?	21µM*
O=C(c1ccccc1)c1ccccc1	i	-2%	i	-10%	0%	5%
CC(=O)c1c(N2CCN(Cc3ccccc3)CC2)nc(=S)n(Cc2ccccc2)c1C	?	15%	2.9µM*	-3%	?	-2%
CCOC(=O)c1cc(NC(=O)C2CCCO2)cc(C(=O)OCC)c1 (stereo not given)	i	1%	13µM*	21%	-11%	1%
COc1ccc(CN(Cc2ccccc2)C(=O)CN2CCN(C)CC2)cc1COc1ccc(NC(C)=O)cc1	.	.	.	-16%	.	-14%
CN1CCN(c2nc(-c3ccccc3)cc(C(F)(F)F)n2)CC1	i	17%	i	-13%	-13%	-7%
CC1CCN(C(=O)COC(=O)c2cc(Cl)c3c(c2)OCO3)CC1	i	-2%	21µM*	3%	-1%	3%
COc1ccccc1NC(=S)N(Cc1ccco1)Cc1cc2cccc(C)c2[nH]c1=O	i	13%	?	-2%	-2%	-8%
O=c1[nH]cnc2cc(-c3ccccc3)sc12	16µM*	5%	6.5µM*	0%	-5%	1%
CN(C)S(=O)(=O)c1cccc(NC(=O)COc2ccccc2C(=O)NCc2ccccc2)c1	?	-4%	10µM*	-5%	4%	0%
CC1(C)Cc2cccc(OCC(=O)NCc3ccc(F)cc3)c2O1	i	12%	15µM*	-3%	3%	-4%
CCN(CC)c1ccc(NC(=O)C(C)C)cc1	i	-5%	i	17%	-5%	17%
C=C1CCC(O)C2(C)CCC3C(C)C(=O)OC3C12O (stereo not given)	i	-2%	i	6%	-10%	5%
O=C(Nc1ccccc1Cl)c1ccc(=O)[nH]n1	7.3µM*	9%	8.2µM*	9%	?	15%
Cc1ccc2[nH]cc(/C=C/c3cc[n+](C)cc3)c2c1	0.92µM*	?	i	?	8.2µM*	?
CC(C)=CCn1c2ccc(NC(=O)NCc3ccc(F)cc3)cc2c(=O)n1C	4.6µM*	.	i	?	.	2.3µM*
N#Cc1c(NCCN)nc(-c2ccco2)c2c1CCCC2	?	12µM*	?	?	18µM*	?
